Source: PubChem BioAssay (NCATS)
Results filed as inconclusive are left out. The source made the active and inactive calls. Unless noted, the call rests on the fitted dose curve; in most records, active means well fitted curve in the direction sought with a large enough effect; inconclusive means small, poorly fitted or top-dose-only effect, or another doubt; inactive means no such curve, though single readings can be large; an effect the other way counts as inactive or inconclusive.

Experiments:
[1] = qHTS Assay for Lipid Storage Modulators (AID 1519; calls by dose curve; on activity change, negative = inhibition: on the % scale 0 is the no-effect control and ±100 the full control effect); details: Drosophila S3 cells, BODIPY lipid droplet/cell ratio, laser cytometry, cells loaded with oleic acid
Method in brief: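 Cells seeded at 5,000 per well were treated with compounds over a concentration series and loaded with oleic acid (400 uM, as added). Lipid droplet fluorescence (488 nm excitation, 500-530 nm channel) was read by laser-scanning cytometry and normalized to 20 uM Triacsin C.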

[2] = target: DNA repair nuclease/redox regulator APEX1 (Homo sapiens) (UniProt P27695); experiment: qHTS Validation Assay for Inhibitors of the Human Apurinic/apyrimidinic Endonuclease 1 (APE1) (AID 1705; further: potency means the concentration at half of the fitted maximal effect;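 on activity change, negative = inhibition: TAMRA fluorescence gain over two minutes as APE1 cuts a quenched THF abasic duplex; on the % scale 0 is the no-effect control and ±100 the full control effect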)
Method in brief: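 Endonuclease activity of human APE1 is followed as dequenching when the enzyme incises a tetrahydrofuran abasic site in a short duplex labelled 5'-TAMRA/3'-BHQ-2 (50 nM final), after 15 min enzyme–compound preincubation at room temperature.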

[3] = Counterscreen for APE1 Inhibitors: Fluorescent Dye Displacement Validation Assay (AID 1707); further: potency means the concentration at half of the fitted maximal effect;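 on activity change, negative = inhibition: plate controls were ThO with dsDNA and no compound for no effect and ThO without dsDNA for full effect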
Method in brief: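 Assay buffer: Tris-HCl pH7.5 with 50mM NaCl, 2 mM MgCl2, 0.01% Tween-20. Dye 250 nM, duplex 50 nM final. Readout: decrease in ThO endpoint fluorescence, 480 nm excitation, 540 nm emission.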

[4] = qHTS for differential inhibitors of proliferation of Plasmodium falciparum line 7G8 (AID 1815);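 further: parasite growth measured after three days of incubation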; further: potency means the concentration at half of the fitted maximal effect;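 on activity change, negative = inhibition: plate controls were vehicle wells for no effect and reference inhibitor wells for full effect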
[5] = qHTS for differential inhibitors of proliferation of Plasmodium falciparum line GB4 (AID 1816); details: Potency: Plasmodium falciparum GB4 proliferation inhibition;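 further: parasite growth measured after 72 h incubation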; further: potency means the concentration at half of the fitted maximal effect;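 on activity change, negative = inhibition: 0% = vehicle DMSO and -100% = reference inhibitor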
[6] = qHTS for differential inhibitors of proliferation of Plasmodium falciparum line 3D7 (AID 1876); further: potency means the concentration at half of the fitted maximal effect
[7] = qHTS for differential inhibitors of proliferation of Plasmodium falciparum line D10 (AID 1877);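 further: parasites grown with compound for 72 h before DNA staining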; further: potency means the concentration at half of the fitted maximal effect;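 on activity change, negative = inhibition: plate controls were vehicle wells for no effect and reference inhibitor wells for full effect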
[8] = qHTS for differential inhibitors of proliferation of Plasmodium falciparum line Dd2 (AID 1882); details: Potency: Plasmodium falciparum Dd2 proliferation inhibition; further: nearly all actives have a fitted effect of over 65% in size; further: potency means the concentration at half of the fitted maximal effect;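 on activity change, negative = inhibition: compound exposure of 72 h on infected erythrocytes; plate controls were DMSO vehicle for no effect and 0.29 µM artemisinin for full effect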
Method in brief: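 SYBR Green I DNA fluorescence read-out, ex 485/em 535 nm. Signals were normalized to 0.29 uM artemisinin and DMSO wells, then corrected using vehicle-only plates flanking each stack. Parasite growth ran 72 h in erythrocytes before lysis.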

[9] = qHTS for differential inhibitors of proliferation of Plasmodium falciparum line W2 (AID 1883); details: Potency: Plasmodium falciparum W2 proliferation inhibition;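 further: parasites grown with compound for 72 h before lysis and staining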; further: potency means the concentration at half of the fitted maximal effect;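 on activity change, negative = inhibition: 0% = vehicle wells and -100% = control inhibitor wells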
[10] = qHTS for differential inhibitors of proliferation of Plasmodium falciparum line HB3 (AID 1886); details: Potency: Plasmodium falciparum HB3 proliferation inhibition;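 further: parasites grown with compound for 72 h before SYBR Green readout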; further: potency means the concentration at half of the fitted maximal effect;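 on activity change, negative = inhibition: plate controls were vehicle for no effect and reference inhibitor for full effect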
[11] = target: Alpha-galactosidase A (Homo sapiens) (UniProt P06280); experiment: Counterscreen for Glucocerebrosidase Inhibitors: qHTS Assay for Human alpha-Galactosidase at pH 4.5 (AID 992); further: 0% is about no effect
Method in brief: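 Concentration-response curves (0.7 nM to 77 uM final) were modeled with the Hill equation to give AC50. Reactions: 2 nM enzyme, 80 uM fluorogenic alpha-galactoside, pH 4.5 citric acid buffer, 20 min, room temperature.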

[12] = target: alpha-glucosidase (Oryza sativa, rice) (UniProt Q653V4); experiment: Counterscreen for Glucocerebrosidase Inhibitors: qHTS Assay for Rice alpha-Glucosidase at pH 5.0 (AID 997);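 further: 0% = full activity with enzyme and -100% = basal without enzyme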
Method in brief: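 Rice alpha-glucosidase (4 nM final) with 400 uM 4-methylumbelliferyl-alpha-D-glucopyranoside in citrate buffer pH 5.0, 20 min at room temperature, stopped at pH 10; fluorescence 365/440 nm, compounds 0.7 nM–77 uM, AC50 from Hill fits.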

[13] = target: Alpha-galactosidase (Coffea arabica) (UniProt Q42656); experiment: Counterscreen for Glucocerebrosidase Inhibitors: qHTS Assay for Coffee Bean alpha-Galactosidase at pH 5.9 (AID 998);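 further: plate controls were uninhibited enzyme for no effect and no-enzyme basal signal for full effect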
Method in brief: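 Green coffee bean enzyme (2 nM final) was incubated with compounds (0.7 nM–77 uM) and 4-methylumbelliferyl alpha-D-galactopyranoside (80 uM) in citrate buffer pH 5.9, 20 min at room temperature. High-pH stop; fluorescence 365/440 nm; AC50 from Hill fits.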

[14] = target: Endonuclease 4 (Escherichia coli (strain K12)) (UniProt P0A6C1); experiment: Counterscreen for APE1 Inhibitors: qHTS Validation Assay for Inhibitors of Endonuclease IV (AID 1708); further: potency means the concentration at half of the fitted maximal effect; on activity change, negative = inhibition: on the % scale 0 is the no-effect control and ±100 the full control effect
Method in brief: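 2 nM enzyme was preincubated with compounds for 15 min at room temperature in 50 mM Tris-HCl pH 7.5, 50 mM NaCl, 2 mM MgCl2, 1 mM DTT, 0.01% Tween-20. 50 nM THF-abasic TAMRA/BHQ-2 duplex substrate started the reaction.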

[15] = Validation of Assay for Modulators of Lamin A Splicing (AID 1459; active means well fitted curve in the direction sought with a large enough effect in the signal ratio; the % refers to the signal ratio;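 further: cells exposed to compound for two days before reading; 0% is about no effect; ratio rise marks activators and ratio drop marks inhibitors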)
Method in brief: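 Splicing correction is reported by an EGFP-containing lamin A minigene in stably transfected S3 HeLa cells, while DsRed2 controls for viability and nonspecific signal. Cells are exposed to compounds for 48 hrs before the GFP over RFP ratio is taken.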

[16] = qHTS Assay for Modulators of Human Peripheral Myelin Protein 22 (PMP22) Expression/Activity (AID 1967; active means well fitted curve in the direction sought with a large enough effect in the signal ratio; the % refers to the signal ratio;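 further: 0% = untreated cells and 100% end not stated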)
Method in brief: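 Quantitative HTS in a mouse Schwann cell line expressing dual click beetle luciferases: Pmp22 promoter (green) and control EF-alpha promoter (red). After 24h treatment, corrected green/red signal ratio gave %Activity relative to untreated cells.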

[17] = measured here: cell count channel max response
[18] = measured here: lipid channel max response

Sequence of DNA repair nuclease/redox regulator APEX1 (Homo sapiens) (P27695 whole entry, looked up): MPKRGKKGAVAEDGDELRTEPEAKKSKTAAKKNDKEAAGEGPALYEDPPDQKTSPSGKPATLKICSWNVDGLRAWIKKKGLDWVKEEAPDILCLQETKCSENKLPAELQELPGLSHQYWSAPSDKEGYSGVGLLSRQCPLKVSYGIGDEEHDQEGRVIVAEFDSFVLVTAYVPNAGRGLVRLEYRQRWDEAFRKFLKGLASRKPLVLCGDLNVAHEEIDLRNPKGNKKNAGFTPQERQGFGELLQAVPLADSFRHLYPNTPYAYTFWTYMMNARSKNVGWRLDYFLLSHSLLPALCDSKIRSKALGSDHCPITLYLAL
Sequence of Alpha-galactosidase (Coffea arabica) (Q42656 whole entry, looked up): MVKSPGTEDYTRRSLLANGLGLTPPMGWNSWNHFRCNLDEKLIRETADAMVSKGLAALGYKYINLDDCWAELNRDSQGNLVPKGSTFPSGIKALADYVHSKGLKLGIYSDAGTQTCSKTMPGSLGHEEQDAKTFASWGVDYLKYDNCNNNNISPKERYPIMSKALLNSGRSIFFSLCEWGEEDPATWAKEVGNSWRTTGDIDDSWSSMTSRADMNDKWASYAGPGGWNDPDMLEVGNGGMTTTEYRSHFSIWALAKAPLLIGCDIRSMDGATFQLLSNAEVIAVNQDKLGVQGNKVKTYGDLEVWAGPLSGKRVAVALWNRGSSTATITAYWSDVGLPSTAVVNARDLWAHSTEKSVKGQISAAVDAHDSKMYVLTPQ
Sequence of Alpha-galactosidase A (Homo sapiens) (P06280 whole entry, looked up): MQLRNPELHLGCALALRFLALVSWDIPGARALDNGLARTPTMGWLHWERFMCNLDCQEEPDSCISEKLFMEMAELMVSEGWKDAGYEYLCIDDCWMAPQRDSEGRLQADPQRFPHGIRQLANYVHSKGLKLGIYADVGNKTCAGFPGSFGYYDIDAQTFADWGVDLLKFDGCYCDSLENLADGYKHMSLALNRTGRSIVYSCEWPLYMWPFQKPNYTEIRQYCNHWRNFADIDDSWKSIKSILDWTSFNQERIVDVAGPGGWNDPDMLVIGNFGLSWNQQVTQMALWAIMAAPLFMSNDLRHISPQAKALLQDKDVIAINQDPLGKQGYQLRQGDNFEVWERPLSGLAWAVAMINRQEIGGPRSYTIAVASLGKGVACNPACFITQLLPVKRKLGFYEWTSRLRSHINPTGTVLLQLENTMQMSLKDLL

SMILES | activity change, negative = inhibition ([1]; at 57.5 µM (top of the series)) | max response [1, 17] | max response [1, 18] | Potency [2] | Potency [3] | Potency [4] | Potency [5] | Potency [6] | Potency [7] | Potency [8] | Potency [9] | Potency [10] | activity change, negative = inhibition ([1]; at 25.7 µM (top of the series)) | outcome [11] | outcome [12] | outcome [13] | Potency [14] | outcome [15] | outcome [16]
CN1C2CCC1CC(OC(c1ccccc1)c1ccc(Cl)cc1)C2 (stereo not given) | 0.923% (inactive) | -27.9% | -25.4% | inactive | inactive | 2.24 µM (active) | 2.24 µM (active) | 2.24 µM (active) | 7.94 µM (active) | 8.91 µM (active) | 1.12 µM (active) | 2.24 µM (active) |  |  |  |  |  |  | 
O=S(=O)(O)c1cc(O)ccc1O |  | 11.8% | 12.6% |  |  |  |  |  |  |  |  |  | 1.28% (inactive) |  |  |  |  |  | 
Cc1c2ccncc2c(C)c2c1[nH]c1ccccc12 |  |  |  | 3.16 µM (active) | inactive | 0.794 µM (active) | 0.398 µM (active) | 0.447 µM (active) | 2 µM (active) | 1.12 µM (active) | 0.708 µM (active) | 1.41 µM (active) |  | inactive | inactive | inactive | 2.82 µM (active) |  | 
CC(C)(C)c1o[nH]c(=O)c1CC(N)C(=O)O (stereo not given) |  |  |  | inactive | inactive | inactive | inactive | inactive | inactive | inactive |  | inactive |  |  |  |  |  | inactive | inactive
CNC(=O)OCC[N+](C)(C)C |  |  |  |  | inactive | inactive | inactive | inactive |  | inactive | inactive | inactive |  | inactive | inactive | inactive | inactive | inactive | 
CC(=O)c1c(O)c(C)c(O)c(Cc2c(O)c3c(c(C(=O)/C=C/c4ccccc4)c2O)OC(C)(C)C=C3)c1O | 1.99% (inactive) | 24.5% | 25.8% | inactive | 2.24 µM (active) | 3.16 µM (active) | 3.16 µM (active) | 3.98 µM (active) | 10 µM (active) | 7.94 µM (active) | 3.55 µM (active) | 5.62 µM (active) |  |  |  |  | inactive |  | 
COc1cc(CC(C)N)c(OC)cc1I (stereo not given) |  |  |  | inactive | inactive | 10 µM (active) | 6.31 µM (active) | inactive | inactive |  | 4.47 µM (active) | inactive |  |  |  |  |  | inactive | 
O=c1ccc2[nH]cc(C3=CCNCC3)c2[nH]1 | 9.75% (inactive) | 9.34% | 20.6% |  |  |  |  |  |  |  |  |  |  |  |  |  |  |  | 
C[C@H](N)CN1CCc2ccc(Br)cc21 | 0.866% (inactive) | -15.5% | -16.4% | inactive | inactive | 8.91 µM (active) | 1.26 µM (active) | 8.91 µM (active) |  | 8.91 µM (active) | 2.24 µM (active) | 11.2 µM (active) |  | inactive | inactive | inactive |  |  | 
CN1CC[C@@]2(C)c3cc(O)ccc3N(C)C12 (stereo not given in full) | 0.587% (inactive) | -12.4% | -11.4% | inactive | inactive | 12.6 µM (active) | 11.2 µM (active) | 11.2 µM (active) | 14.1 µM (active) | 12.6 µM (active) | 12.6 µM (active) | 8.91 µM (active) |  |  |  |  | inactive |  | 
C=CCN1CCC23c4c5ccc(O)c4O[C@H]2C(=O)CC[C@@]3(O)C1C5 (stereo not given in full) |  |  |  | inactive | inactive | inactive | inactive | inactive | inactive | inactive |  | inactive |  |  |  |  | inactive |  | 
C=CCC1(C(C)CCC)C(=O)N=C(S)NC1=O (stereo not given) | 5.57% (inactive) | 14.6% | 20.4% |  |  |  |  |  |  |  |  |  |  |  |  |  |  |  | 
CN1[C@@H]2CC[C@H]1CC(OC1c3ccccc3CCc3ccccc31)C2 (stereo not given in full) |  | -5.63% | -11.3% |  |  |  |  |  |  |  |  |  | -3.36% (inactive) |  |  |  |  |  | 
NC(=O)c1ccc(OCC(O)CN2CC=C(c3ccc(F)cc3)CC2)cc1 (stereo not given) | -3.69% (inactive) | -43.3% | -42.5% | inactive | inactive |  | 10 µM (active) | 11.2 µM (active) |  |  | 7.94 µM (active) |  |  |  |  |  | inactive |  | 
NC(N)=Nc1ccc2[nH]c3c(c2c1)C[C@@]1(O)[C@H]2Cc4ccc(O)c5c4[C@@]1(CCN2CC1CC1)[C@H]3O5 | -5.63% (inactive) | -1.13% | -6.88% | inactive | inactive | inactive |  | inactive |  | inactive |  | inactive |  |  |  |  | inactive |  | 
CCN(CCCl)Cc1ccccc1Br | -2.24% (inactive) | 32.6% | 31.1% | inactive | inactive |  | 12.6 µM (active) | 10 µM (active) |  |  | 11.2 µM (active) | 10 µM (active) |  | inactive | inactive | inactive |  |  | inactive
CCCN(CCC)[C@H]1CCc2c(F)ccc(O)c2C1 |  |  |  |  | inactive | 1 µM (active) | 0.501 µM (active) | 2 µM (active) | 2.24 µM (active) | 1.26 µM (active) | 0.447 µM (active) | 1.41 µM (active) |  | inactive | inactive | inactive | inactive | inactive | 
Nc1ccc(CCN2CCN(c3cccc(C(F)(F)F)c3)CC2)cc1 |  |  |  | inactive | inactive | 7.94 µM (active) |  | inactive |  | inactive | 10 µM (active) | inactive |  | inactive | inactive | inactive |  | inactive | 
O=[N+]([O-])c1ccc2nc(N3CCNCC3)ccc2c1 |  |  |  | inactive | inactive | 8.91 µM (active) | 12.6 µM (active) | 10 µM (active) | 12.6 µM (active) |  | 7.94 µM (active) | 12.6 µM (active) |  | inactive | inactive | inactive | inactive |  | 
